Source: the supplement of paper PMC8728848
Only a selection was taken, and the strongest signals are over-represented in it overall.

Columns and labels:
Assay in all cases: glycan array binding signal (z-score within array); higher = stronger binding
Conditions in all cases: glycan notation: IUPAC condensed, linker removed
[1] = target: Fuc(a1-2)Gal(b1-3)GalNAc(a1-3)[Fuc(a1-2)]Gal(b1-4)Glc
Summary of the method: (§1)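 Glycan array binding is given as a within-array Z-score, which can be read as non-binding when negative. The arrays, 3228 of them, came from the Consortium for Functional Glycomics database and were retained only where the protein sequence was available. Z-scores were averaged across arrays of the same protein sequence at different concentrations or buffers and across linkers.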

[2] = target: Fuc(a1-2)Gal(b1-3)GlcNAc(b1-2)Man(a1-3)[Fuc(a1-2)Gal(b1-3)GlcNAc(b1-2)Man(a1-6)]Man(b1-4)GlcNAc(b1-4)GlcNAc
Summary of the method: as §1

Fuc(a1-2)Gal(b1-4)Glc6S = target: Fuc(a1-2)Gal(b1-4)Glc6S
Summary of the method: as §1

[3] = target: Fuc(a1-2)Gal(b1-4)GlcNAc6S
Summary of the method: as §1

[4] = target: Fuc(a1-2)[Gal(a1-3)]Gal(b1-3)GlcNAc
Summary of the method: as §1

[5] = target: Fuc(a1-2)[Gal(a1-3)]Gal(b1-3)GlcNAc(b1-6)GalNAc
Summary of the method: as §1

[6] = target: Fuc(a1-2)[Gal(a1-3)]Gal(b1-4)GlcNAc(b1-2)Man(a1-3)[Fuc(a1-2)[Gal(a1-3)]Gal(b1-4)GlcNAc(b1-2)Man(a1-6)]Man(b1-4)GlcNAc(b1-4)GlcNAc
Summary of the method: as §1

[7] = target: Fuc(a1-2)[GalNAc(a1-3)]Gal
Summary of the method: as §1

[8] = target: Fuc(a1-2)[GalNAc(a1-3)]Gal(b1-4)GlcNAc(b1-3)GalNAc
Summary of the method: as §1

[9] = target: Gal(a1-3)Gal(b1-3)GlcNAc(b1-2)Man(a1-3)[Gal(a1-3)Gal(b1-3)GlcNAc(b1-2)Man(a1-6)]Man(b1-4)GlcNAc(b1-4)GlcNAc
Summary of the method: as §1

[10] = target: Gal(a1-4)Gal(b1-4)GlcNAc(b1-3)Gal(b1-4)Glc
Summary of the method: as §1

Gal(b1-3)GalNAc(b1-3)Gal = target: Gal(b1-3)GalNAc(b1-3)Gal
Summary of the method: as §1

[11] = target: Gal(b1-3)GlcNAc(b1-3)Gal(b1-4)GlcNAc
Summary of the method: as §1

[12] = target: Gal(b1-3)GlcNAc(b1-3)Gal(b1-4)GlcNAc(b1-2)[Gal(b1-3)GlcNAc(b1-3)Gal(b1-4)GlcNAc(b1-6)]Man(a1-6)[Gal(b1-3)GlcNAc(b1-3)Gal(b1-4)GlcNAc(b1-2)Man(a1-3)]Man(b1-4)GlcNAc(b1-4)[Fuc(a1-6)]GlcNAc
Summary of the method: as §1

[13] = target: Gal(b1-3)[Fuc(a1-4)]GlcNAc(b1-3)Gal(b1-3)[Fuc(a1-4)]GlcNAc
Summary of the method: as §1

[14] = target: Gal(b1-4)GlcNAc(b1-2)[Gal(b1-4)GlcNAc(b1-6)]Man(a1-6)[GlcNAc(b1-4)][Gal(b1-4)GlcNAc(b1-2)[Gal(b1-4)GlcNAc(b1-4)]Man(a1-3)]Man(b1-4)GlcNAc(b1-4)[Fuc(a1-6)]GlcNAc
Summary of the method: as §1

[15] = target: Gal(b1-4)GlcNAc(b1-3)Gal(b1-4)GlcNAc(b1-3)Gal(b1-4)GlcNAc(b1-2)Man(a1-3)[Gal(b1-4)GlcNAc(b1-3)Gal(b1-4)GlcNAc(b1-3)Gal(b1-4)GlcNAc(b1-2)Man(a1-6)]Man(b1-4)GlcNAc(b1-4)GlcNAc
Summary of the method: as §1

[16] = target: Gal(b1-4)GlcNAc(b1-3)Gal(b1-4)GlcNAc(b1-3)Gal(b1-4)GlcNAc(b1-3)Gal(b1-4)GlcNAc(b1-2)Man(a1-3)[Gal(b1-4)GlcNAc(b1-3)Gal(b1-4)GlcNAc(b1-3)Gal(b1-4)GlcNAc(b1-3)Gal(b1-4)GlcNAc(b1-2)Man(a1-6)]Man(b1-4)GlcNAc(b1-4)[Fuc(a1-6)]GlcNAc
Summary of the method: as §1

[17] = target: Gal(b1-4)GlcNAc(b1-3)Gal(b1-4)GlcNAc(b1-3)[Gal(b1-4)GlcNAc(b1-3)Gal(b1-4)GlcNAc(b1-6)]GalNAc
Summary of the method: as §1

[18] = target: Gal(b1-4)GlcNAc(b1-3)[Fuc(a1-3)GlcNAc(b1-6)]Gal(b1-4)Glc
Summary of the method: as §1

[19] = target: Gal3S(b1-3)[Fuc(a1-4)]GlcNAc
Summary of the method: as §1

Gal6P(b1-4)GlcNAc = target: Gal6P(b1-4)GlcNAc
Summary of the method: as §1

[20] = target: GalNAc(b1-3)Gal(a1-4)Gal(b1-4)GlcNAc(b1-3)Gal(b1-4)Glc
Summary of the method: as §1

GalNAc(b1-3)GalNAc = target: GalNAc(b1-3)GalNAc
Summary of the method: as §1

[21] = target: GlcNAc(a1-4)Gal(b1-4)GlcNAc
Summary of the method: as §1

[22] = target: GlcNAc(a1-4)Gal(b1-4)GlcNAc(b1-3)Gal(b1-4)Glc
Summary of the method: as §1

[23] = target: GlcNAc(a1-4)Gal(b1-4)GlcNAc(b1-3)Gal(b1-4)GlcNAc
Summary of the method: as §1

[24] = target: GlcNAc(a1-4)Gal(b1-4)GlcNAc(b1-3)Gal(b1-4)GlcNAc(b1-3)Gal(b1-4)GlcNAc
Summary of the method: as §1

[25] = target: GlcNAc(b1-2)[GlcNAc(b1-6)]Man(a1-6)[GlcNAc(b1-4)][GlcNAc(b1-2)Man(a1-3)]Man(b1-4)GlcNAc(b1-4)GlcNAc
Summary of the method: as §1

[26] = target: GlcNAc(b1-3)Gal(b1-4)GlcNAc(b1-3)Gal(b1-4)GlcNAc(b1-2)Man(a1-3)[GlcNAc(b1-3)Gal(b1-4)GlcNAc(b1-3)Gal(b1-4)GlcNAc(b1-2)Man(a1-6)]Man(b1-4)GlcNAc(b1-4)[Fuc(a1-6)]GlcNAc
Summary of the method: as §1

[27] = target: GlcNAc(b1-3)Gal(b1-4)GlcNAc(b1-3)Gal(b1-4)GlcNAc(b1-3)GalNAc
Summary of the method: as §1

[28] = target: GlcNAc(b1-4)[GlcNAc(b1-6)]GalNAc
Summary of the method: as §1

GlcNAc(b1-6)GalNAc = target: GlcNAc(b1-6)GalNAc
Summary of the method: as §1

[29] = target: Man(a1-2)Man(a1-6)[Man(a1-3)]Man(a1-6)[Man(a1-2)Man(a1-2)Man(a1-3)]Man
Summary of the method: as §1

Man(b1-4)GlcNAc = target: Man(b1-4)GlcNAc
Summary of the method: as §1

[30] = target: Neu5Ac(a2-3)Gal(b1-3)GlcNAc(b1-2)Man(a1-3)[GlcNAc(b1-4)][Neu5Ac(a2-3)Gal(b1-3)GlcNAc(b1-2)Man(a1-6)]Man(b1-4)GlcNAc(b1-4)GlcNAc
Summary of the method: as §1

[31] = target: Neu5Ac(a2-3)Gal(b1-4)GlcNAc(b1-2)Man(a1-3)[Neu5Ac(a2-3)Gal(b1-4)GlcNAc(b1-2)Man(a1-6)]Man(b1-4)GlcNAc(b1-4)GlcNAc
Summary of the method: as §1

[32] = target: Neu5Ac(a2-3)Gal(b1-4)GlcNAc(b1-3)Gal(b1-4)GlcNAc(b1-3)Gal(b1-4)GlcNAc(b1-2)Man(a1-3)[Neu5Ac(a2-3)Gal(b1-4)GlcNAc(b1-3)Gal(b1-4)GlcNAc(b1-3)Gal(b1-4)GlcNAc(b1-2)Man(a1-6)]GalNAc
Summary of the method: as §1

[33] = target: Neu5Ac(a2-3)Gal(b1-4)GlcNAc(b1-6)GalNAc
Summary of the method: as §1

[34] = target: Neu5Ac(a2-3)[GalNAc(b1-4)]Gal(b1-4)Glc
Summary of the method: as §1

[35] = target: Neu5Ac(a2-6)Gal(b1-4)GlcNAc(b1-2)Man(a1-3)Man(b1-4)GlcNAc(b1-4)GlcNAc
Summary of the method: as §1

[36] = target: Neu5Ac(a2-6)Gal(b1-4)GlcNAc(b1-2)Man(a1-3)[Neu5Ac(a2-3)Gal(b1-4)GlcNAc(b1-2)Man(a1-6)]Man(b1-4)GlcNAc(b1-4)GlcNAc
Summary of the method: as §1

[37] = target: Neu5Ac(a2-6)Gal(b1-4)GlcNAc(b1-3)Gal(b1-4)GlcNAc(b1-3)Gal(b1-4)GlcNAc(b1-2)Man(a1-3)[Neu5Ac(a2-6)Gal(b1-4)GlcNAc(b1-3)Gal(b1-4)GlcNAc(b1-3)Gal(b1-4)GlcNAc(b1-2)Man(a1-6)]GalNAc
Summary of the method: as §1

[38] = target: Neu5Ac(a2-6)Gal(b1-4)GlcNAc(b1-6)[Gal(b1-3)GlcNAc(b1-3)]Gal(b1-4)Glc
Summary of the method: as §1

[39] = target: Neu5Ac(a2-6)GlcNAc(b1-4)GlcNAc
Summary of the method: as §1

[40] = target: Neu5Ac(a2-8)Neu5Ac(a2-3)Gal(b1-3)GalNAc(b1-4)[Neu5Ac(a2-3)]Gal(b1-4)Glc
Summary of the method: as §1

[41] = target: Neu5Ac(a2-8)Neu5Ac(a2-3)[Gal(b1-3)GalNAc(b1-4)]Gal(b1-4)Glc
Summary of the method: as §1

B1: AFL6 (Aspergillus fumigatus), Q4WKJ1 (protein)
chain: MSFHLTAEDIRIEDGHRLVARLRNADGDLQDASIDLNTCLGNDNGHFQWDGVDFSHSAQDVHFAIEGGGQVPVLRAQLANQDGEFQDADVNLSERIENINGEFVFH
glycan array binding signal (z-score) [1]: -0.421
glycan array binding signal (z-score) [2]: 2.45
glycan array binding signal (z-score) (Fuc(a1-2)Gal(b1-4)Glc6S): -0.234
glycan array binding signal (z-score) [3]: -0.334
glycan array binding signal (z-score) [4]: -0.417
glycan array binding signal (z-score) [5]: -0.178
glycan array binding signal (z-score) [6]: 0.717
glycan array binding signal (z-score) [7]: 0.228
glycan array binding signal (z-score) [8]: -0.656
glycan array binding signal (z-score) [9]: 0.406
glycan array binding signal (z-score) [10]: 0.039
glycan array binding signal (z-score) (Gal(b1-3)GalNAc(b1-3)Gal): -0.263
glycan array binding signal (z-score) [11]: -0.706
glycan array binding signal (z-score) [12]: 1.91
glycan array binding signal (z-score) [13]: -0.509
glycan array binding signal (z-score) [14]: -0.245
glycan array binding signal (z-score) [15]: 2.41
glycan array binding signal (z-score) [16]: 2.99
glycan array binding signal (z-score) [17]: 4.09
glycan array binding signal (z-score) [18]: -0.272
glycan array binding signal (z-score) [19]: -0.44
glycan array binding signal (z-score) (Gal6P(b1-4)GlcNAc): -0.655
glycan array binding signal (z-score) [20]: -0.055
glycan array binding signal (z-score) (GalNAc(b1-3)GalNAc): -0.414
glycan array binding signal (z-score) [21]: 2.64
glycan array binding signal (z-score) [22]: 2.89
glycan array binding signal (z-score) [23]: 3.58
glycan array binding signal (z-score) [24]: 3.77
glycan array binding signal (z-score) [25]: -0.56
glycan array binding signal (z-score) [26]: 2.48
glycan array binding signal (z-score) [27]: -0.176
glycan array binding signal (z-score) [28]: -0.154
glycan array binding signal (z-score) (GlcNAc(b1-6)GalNAc): -0.476
glycan array binding signal (z-score) [29]: -0.466
glycan array binding signal (z-score) (Man(b1-4)GlcNAc): -0.133
glycan array binding signal (z-score) [30]: -0.296
glycan array binding signal (z-score) [31]: 0.029
glycan array binding signal (z-score) [32]: 4.83
glycan array binding signal (z-score) [33]: 0.04
glycan array binding signal (z-score) [34]: 0.054
glycan array binding signal (z-score) [35]: 0.065
glycan array binding signal (z-score) [36]: -0.35
glycan array binding signal (z-score) [37]: 3.09
glycan array binding signal (z-score) [38]: 0.854
glycan array binding signal (z-score) [39]: -0.135
glycan array binding signal (z-score) [40]: -0.5
glycan array binding signal (z-score) [41]: -0.306
